Source: PubChem
RORg inh: ROR gamma (mouse) transcription inhibition. P51450. hit rate 5.4% among 310,000. Potency, µM (titrated, usually from 53.6 µM), for the others: at the top dose activity change, negative = inhibition, most hits filed as inhibitors. Drosophila S2 Gal4-RORgamma UAS-luciferase reporter, 20 h; further: potency means the concentration at half of the fitted maximal effect; on the % scale 0 is the no-effect control and ±100 the full control effect; nearly all actives have a fitted effect of over 60% in size
Target sequence (P51450 whole entry, looked up, the tested form may be a part): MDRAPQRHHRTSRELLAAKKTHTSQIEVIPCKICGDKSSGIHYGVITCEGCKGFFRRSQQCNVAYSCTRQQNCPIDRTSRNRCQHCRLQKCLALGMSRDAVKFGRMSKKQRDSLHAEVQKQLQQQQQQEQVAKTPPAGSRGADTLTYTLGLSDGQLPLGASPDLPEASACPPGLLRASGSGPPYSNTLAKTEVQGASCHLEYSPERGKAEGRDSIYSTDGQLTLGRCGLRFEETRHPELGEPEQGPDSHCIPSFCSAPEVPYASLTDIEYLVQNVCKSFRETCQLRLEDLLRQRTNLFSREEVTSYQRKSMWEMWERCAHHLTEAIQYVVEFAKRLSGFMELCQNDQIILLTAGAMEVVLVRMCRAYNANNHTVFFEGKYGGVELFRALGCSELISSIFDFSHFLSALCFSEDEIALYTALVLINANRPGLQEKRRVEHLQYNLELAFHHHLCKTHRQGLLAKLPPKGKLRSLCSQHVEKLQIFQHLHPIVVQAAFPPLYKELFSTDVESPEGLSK
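Compounds are pin-transferred onto Drosophila Schneider cells expressing a copper-inducible Gal4–ROR gamma transactivation domain fusion. After 1 hr, copper sulfate is added to 700 uM final; luciferase is read 20 hr later.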
VP16 counter: inhibits Gal4-VP16 luciferase reporter, ROR gamma counter-screen | Drosophila S2 Gal4-VP16 UAS-luciferase, luminescence, 20 h | Potency, µM (doses to about 53.6 µM), for the others: top-dose activity, negative = inhibition, usual class: inhibitors | hit rate 3.5% among 310,000 | AID 2546;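 further: Gal4-VP16 expression switched on by copper sulfate through the metallothionein promoter; potency means the concentration at half of the fitted maximal effect; on the % scale 0 is the no-effect control and ±100 the full control effect; nearly all actives have a fitted effect of over 50% in size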
IL-1B inflam inh: inhibitors of inflammasome signaling (IL-1 beta secretion); THP-1 LPS/ATP IL-1B secretion, AlphaLISA, 16 h; stronger effect = lower value; activity change, % at 57.5 µM; hit rate 4.7% among 360,000; in the data active means activity change below about -50%; inconclusive means mostly about -30% to -49%; further: on the % scale 0 is the no-effect control and ±100 the full control effect
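THP-1 cells pretreated 1 hr with compounds (up to 57.5 uM final), then stimulated with LPS (250 ng/mL final) plus ATP (1.25 mM final); secreted IL-1B measured by AlphaLISA after 16 hr, decreased signal indicating inhibition.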
MCF10A rerep: inducers of DNA re-replication in MCF 10A breast cells | Potency, µM (top dose mostly 46.1 µM), for inactives: at the highest dose activity, positive = re-replication, hits mostly activators | hit rate 2.9% among 350,000 | AID 624296 | MCF 10A DNA re-replication, Hoechst nuclear intensity, 48 h; further: potency means the concentration at half of the fitted maximal effect; % of control where 0% means no effect; nearly all actives have a fitted effect of over 50% in size
SW480 rereplic: DNA re-replication induction in SW480 cells; hit rate 1.8% among 340,000; Potency, µM (top dose mostly 46.1 µM), without a hit: top-dose re-replication activation, most hits filed as activators; AID 624297; SW480 DNA re-replication, Hoechst DNA content imaging, 48 h; further: potency means the concentration at half of the fitted maximal effect; % of control where 0% means no effect; nearly all actives have a fitted effect of over 55% in size
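Image-based read-out: total Hoechst fluorescence of nuclei (405 nm excitation, 500-530 nm emission), with hits raising the fraction of high-intensity nuclei. SW480 colon cells incubated 48 hr with compounds at 37 C.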
* marks the source's active call; other numbers are inactive results; ? = inconclusive; . = no result given; [ ] = another dose, or the depositor's remark. In the library only some 11% were active in any assay of this set; here they are far more common. Unless noted, the call rests on the fitted dose curve; in most records, active means well fitted curve in the direction sought with a large enough effect; inconclusive means small, poorly fitted or top-dose-only effect, or another doubt; inactive means no such curve, though single readings can be large; an effect the other way counts as inactive or inconclusive.

SMILES | RORg inh | VP16 counter | IL-1B inflam inh | MCF10A rerep | SW480 rereplic
Cc1ccc(C(=O)Nc2ccc3c(c2)OCCO3)cc1 | 10µM* | 10µM* | ? | 0% | 8%
O=C(CCNS(=O)(=O)c1ccccc1)N1CCCCCCC1 | . | . | 8 | -9% | -28%
COc1ccc(-n2nnnc2-c2cnc(N3CCCC3)nc2C(F)(F)F)cc1 | ? | ? | -55* | ? | -1%
COc1cc2c(cc1OC)C1O[C@](c3ccsc3)(C2)Oc2cc(-c3ccccc3)oc(=O)c21 | 11%[10 µM] | 1%[10 µM] | . | . | .
N=c1c(C(=O)NC2CCCC2)cc2c(=O)n3ccccc3nc2n1C1CCCC1 | 1% | -25% | 27 | 17% | 16µM*
O=c1cc(-c2ccccc2)nc2c(-c3ccccc3)c(C(F)(F)F)[nH]n12 | -37% | 3% | 37 | 8.2µM* | ?
Cc1ccc(NC(=O)CN2C(=O)NC(C)(c3ccc(Cl)cc3)C2=O)cc1 (configuration not stated) | 40% | -8% | ? | 3% | 0%
CN1/C(=C/C=N/n2cnnc2)C(C)(C)c2ccccc21 | 23% | 18µM* | 25 | -6% | -1%
Cc1cc(Br)c(NC(=O)CCl)c(Br)c1 | -29% | 27% | ? | 14% | 7%
CCn1c(C)nnc1SCC(=O)Nc1ccc(C(C)=O)cc1 | 33% | -7% | -5 | 1% | -4%
CCOC(=O)CSc1nc2cc(S(=O)(=O)N3CCOCC3)ccc2n1CC | . | . | -90* | -2% | 76%
Cc1nn(Cc2cccc(C(=O)NC34CC5CC(CC(C5)C3)C4)c2)c(C)c1Br | ? | 3% | -25 | 9.2µM* | 7%
O=C(c1ccc2ccccc2c1O)N1CCCCC1 | . | . | 15 | . | .
C/C(=N\NC(=S)NC(C)C)c1ccc(Cl)c([N+](=O)[O-])c1 | ? | ? | -92* | ? | 0%
Cc1cccc(C(=O)Nc2ccccc2C(=O)OCc2c(C)noc2C)c1 | -5% | 0% | -57* | 12% | 11%
Cc1nc(NC(=O)c2ccco2)sc1-c1csc(Nc2ccc(Cl)cc2Cl)n1 | ? | -24% | 0 | 16µM* | ?
Cc1ccc2c(CN3CCN(Cc4ccccc4)CC3)cc(=O)oc2c1C | 2% | -5% | -74* | ? | 8%
Cc1ccc(C(=O)CN(CCCC(N)=O)S(=O)(=O)c2ccc([N+](=O)[O-])cc2)cc1 | . | . | 16 | 27% | -13%
Oc1c(Br)cc(Br)cc1CNc1nccs1 | 10% | -5% | 10 | 11% | -15%
CN(C(=O)c1ccccc1OCc1ccc(F)cc1)c1c(N)n(Cc2ccccc2)c(=O)[nH]c1=O | . | . | -7 | 0% | 1%
O=C(Nc1ccc(Cl)c(-c2nc3ccccc3[nH]2)c1)c1ccc2c(c1)OCO2 | ? | -1% | 31 | ? | -8%
O=C(NN1C(=O)c2ccccc2NC1c1ccco1)c1ccc(Br)cc1 (configuration not stated) | ? | 0% | -2 | 0% | -15%
COc1ccccc1[C@@H]1C(c2ccccc2)=NN(c2ccccc2)[C@H]1C(=O)N1CCOC1=O | 2% | 1% | 3 | ? | ?
COc1ccc(C(=O)N2CCC3(CCCN(Cc4nccs4)C3)CC2)cc1 | 23% | 6% | . | . | .
COc1cc(CNc2ncnc3c2ncn3[C@H]2CN(Cc3ccc4c(c3)OCO4)C[C@@H](CO)O2)cc(OC)c1OC | . | . | 23 | . | .
Cn1c(CSCc2ccccc2)n[nH]c1=S | 11µM* | ? | 6 | 1% | 2%
CCOC(=O)c1ccc(N=Nc2c(C)[nH]n(-c3ccccc3)c2=O)cc1 | 23% | -14% | 24 | 12% | 4%
CCOC(=O)C1=CCC(c2ccccc2)N(S(=O)(=O)c2ccc(C)cc2)[C@H]1CC (some centres not stated) | . | . | 10 | . | .
CC/C(=N\NC(=S)Nc1cccc(C)c1)c1ccccc1 | ? | ? | -4 | -10% | ?
CCOC(=O)C1=C(C)Nc2sc(C(=O)c3ccc(OC)cc3)c(N)c2C1c1ccc(C(=O)OC)cc1 (configuration not stated) | 7% | -11% | -6 | 12µM* | 13µM*
